Active and inactive are the calls of the source.

The nature of assay [1]: compounds binding Alexa647 anti-His antibody – biochemical, small-molecule microarray, 635 nm fluorescence, artefact control for SMM control protein annotation, primary screen (AID 1128).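 Further: score merges feature fluorescence with signal-to-noise for each printed compound spot.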 The following applies: higher = more signal.
The subject of assay [2] is Human papillomavirus type 1a E7 protein (residues 1-88). Nature of the assay: HPV1a E7 small-molecule binders, primary screen, biochemical, small-molecule microarray, residues 1-88, 635 nm (AID 1129). To be noted: small-molecule microarray binding, fluorescence 635 nm; higher = more signal.
In assay [3] the target is Focal adhesion kinase 1 (Homo sapiens) (UniProt Q05397). Nature of the assay: PTK2 protein binding on printed compound slides – biochemical, small-molecule microarray, 635/667 nm fluorescence, BSA, DTT, primary screen (AID 1130).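 Further: composite of spot emission at 667 nm and signal to noise over triplicate slides.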 The following applies: 635 nm fluorescence, higher = more signal.
Focal adhesion kinase 1 (Homo sapiens), sequence (Q05397 whole entry, looked up): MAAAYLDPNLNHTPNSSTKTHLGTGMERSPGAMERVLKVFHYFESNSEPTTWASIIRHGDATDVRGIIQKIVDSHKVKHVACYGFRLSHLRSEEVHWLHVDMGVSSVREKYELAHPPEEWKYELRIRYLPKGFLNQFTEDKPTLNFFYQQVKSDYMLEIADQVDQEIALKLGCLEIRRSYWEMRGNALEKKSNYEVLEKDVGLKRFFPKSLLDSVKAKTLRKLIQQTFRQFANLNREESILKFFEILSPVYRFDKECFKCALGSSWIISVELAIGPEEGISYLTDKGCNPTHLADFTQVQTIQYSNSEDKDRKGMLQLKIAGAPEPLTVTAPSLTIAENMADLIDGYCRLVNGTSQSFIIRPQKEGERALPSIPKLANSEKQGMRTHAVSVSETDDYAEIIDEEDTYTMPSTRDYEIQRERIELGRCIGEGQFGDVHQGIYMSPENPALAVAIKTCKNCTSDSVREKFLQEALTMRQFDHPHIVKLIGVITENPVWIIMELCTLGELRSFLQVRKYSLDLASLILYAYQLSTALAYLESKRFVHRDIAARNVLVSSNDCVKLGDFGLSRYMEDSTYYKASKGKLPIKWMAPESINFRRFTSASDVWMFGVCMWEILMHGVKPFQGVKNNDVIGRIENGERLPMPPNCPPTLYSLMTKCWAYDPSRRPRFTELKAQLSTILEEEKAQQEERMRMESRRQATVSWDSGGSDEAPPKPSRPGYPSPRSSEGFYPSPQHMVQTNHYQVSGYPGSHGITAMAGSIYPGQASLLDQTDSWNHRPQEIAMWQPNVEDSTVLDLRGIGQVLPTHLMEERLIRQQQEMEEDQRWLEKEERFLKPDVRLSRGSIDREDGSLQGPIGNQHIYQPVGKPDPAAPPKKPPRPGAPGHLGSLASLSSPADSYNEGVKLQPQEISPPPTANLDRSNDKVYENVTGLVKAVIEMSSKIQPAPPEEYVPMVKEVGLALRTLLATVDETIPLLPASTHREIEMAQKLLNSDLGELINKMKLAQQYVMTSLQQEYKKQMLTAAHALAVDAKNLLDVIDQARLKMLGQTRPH
Assay [4] has as its system Fibrinogen (Alexa647-labelled). Nature of the assay: Alexa647-fibrinogen binding to printed small molecules – biochemical, small-molecule microarray, 635/667 nm fluorescence, artefact control for SMM control-protein annotation, profiling panel (AID 1131).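 Further: z-score merges 667 nm fluorescence with per-spot signal-to-noise over triplicate slides.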 To be noted: fibrinogen-A647 binding fluorescence, higher = more signal.
The target of assay [5] is Follistatin (Homo sapiens) (UniProt P19883). Nature of the assay: FST protein binding to printed compounds – biochemical, small-molecule microarray, 635/667 nm fluorescence, primary screen (AID 1132). To be noted: 635 nm fluorescence, higher = more signal.
Follistatin (Homo sapiens), sequence (P19883 whole entry, looked up): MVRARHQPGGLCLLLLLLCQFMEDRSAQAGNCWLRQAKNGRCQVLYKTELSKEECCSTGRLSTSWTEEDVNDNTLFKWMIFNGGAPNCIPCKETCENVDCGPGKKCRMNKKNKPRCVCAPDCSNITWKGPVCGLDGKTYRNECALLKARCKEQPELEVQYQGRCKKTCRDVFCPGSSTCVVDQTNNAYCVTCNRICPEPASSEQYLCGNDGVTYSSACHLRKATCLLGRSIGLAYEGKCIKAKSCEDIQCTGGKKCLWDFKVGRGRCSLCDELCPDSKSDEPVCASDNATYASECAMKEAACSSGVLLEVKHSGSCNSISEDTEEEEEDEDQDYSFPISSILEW
The target of assay [6] is Fibroblast growth factor 2 (Homo sapiens) (UniProt P09038). Nature of the assay: basic fibroblast growth factor binding to printed compounds – biochemical, small-molecule microarray, 635/667 nm fluorescence, primary screen (AID 1133). The following applies: FGF2, fluorescence 635/667, higher = more signal.
Fibroblast growth factor 2 (Homo sapiens), sequence (P09038 whole entry, looked up): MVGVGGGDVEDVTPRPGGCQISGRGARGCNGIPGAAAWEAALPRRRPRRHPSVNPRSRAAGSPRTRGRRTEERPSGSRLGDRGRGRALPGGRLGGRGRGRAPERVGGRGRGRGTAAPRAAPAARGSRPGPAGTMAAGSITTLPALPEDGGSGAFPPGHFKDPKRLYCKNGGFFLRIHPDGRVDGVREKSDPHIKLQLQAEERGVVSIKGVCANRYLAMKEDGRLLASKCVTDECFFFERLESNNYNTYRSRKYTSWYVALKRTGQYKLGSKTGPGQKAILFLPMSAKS
Assay [7] in a line: JC-1 mitochondrial potential readout, lung cancer cells – cell-based, A549, JC-1 fluorescence, basal, 24 h, 100 nL, profiling panel (AID 1138).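 Further: A549 lung adenocarcinoma cells under basal conditions with no added stimulus; test concentration not given here.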 To be noted: higher = more signal.
Another assay has as its system Lefty1. Briefly: Lefty1 protein binding to printed compounds – biochemical, small-molecule microarray, 635/667 nm fluorescence, primary screen (AID 1139). To be noted: fluorescence 635/667, higher = more signal.
Assay [8] has as its system wheat germ agglutinin (Triticum aestivum), Alexa647-labelled. Briefly: Alexa647-WGA lectin binding to printed small molecules – biochemical, small-molecule microarray, 635/667 nm fluorescence, artefact control for SMM control-protein annotation, profiling panel (AID 1140).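 Further: score merges 667 nm feature emission with signal to noise over triplicate slides.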 To be noted: WGA-A647 binding, 635 nm fluorescence, higher = more signal.
The target of assay [9] is Luciferin 4-monooxygenase (Photinus pyralis) (UniProt P08659). Nature of the assay: inhibition of purified Photinus pyralis luciferase – biochemical, luminescence, purified enzyme, 2006 set, primary screen (AID 1141).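 Further: cell-free assay with purified firefly luciferase at 100 ng per well in PBS; test concentration not given here.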 To be noted: purified firefly luciferase, SteadyGlo luminescence, 30 min; higher = more signal, called active from +8 up or from −8 down.
Luciferin 4-monooxygenase (Photinus pyralis), sequence (P08659 whole entry, looked up): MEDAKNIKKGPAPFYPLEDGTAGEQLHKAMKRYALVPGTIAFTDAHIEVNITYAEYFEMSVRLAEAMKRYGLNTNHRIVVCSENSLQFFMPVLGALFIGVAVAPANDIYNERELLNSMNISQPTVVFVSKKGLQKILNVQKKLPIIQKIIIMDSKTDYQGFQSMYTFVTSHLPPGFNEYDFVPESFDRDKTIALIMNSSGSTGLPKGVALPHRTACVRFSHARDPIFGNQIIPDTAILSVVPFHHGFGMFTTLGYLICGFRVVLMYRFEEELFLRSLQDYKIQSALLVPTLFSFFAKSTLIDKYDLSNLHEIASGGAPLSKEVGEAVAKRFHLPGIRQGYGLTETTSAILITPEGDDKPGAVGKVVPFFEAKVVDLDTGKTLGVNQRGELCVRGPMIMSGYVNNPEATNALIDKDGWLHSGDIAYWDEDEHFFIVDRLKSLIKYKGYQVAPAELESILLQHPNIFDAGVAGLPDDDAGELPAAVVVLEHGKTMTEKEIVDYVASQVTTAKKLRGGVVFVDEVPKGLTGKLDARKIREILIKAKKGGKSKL

Turning to `CC(=O)NCCCC[C@@H]1NC(=O)[C@H]2C[C@@H](C(=O)O)[C@@H](c3ccc(O)cc3)N2C1=O`, the composite z-score in assay [1] was 2.26; in assay [2], 1.21; in [3], 0.626; in assay [4], 0.584; in assay [5] it was 1.32; in assay [6] it was 1.67. The composite z-score in the assay on Lefty1 was determined as 1.45; in [8], 0.478. Moreover, the z-score in [7] is -0.738; in assay [9], -3.39 (inactive).
Consider `O=C1N(CCS(=O)(=O)c2ccccc2)c2ccccc2[C@@H]2OC(c3ccc(OCCCO)cc3)=N[C@]12Cc1ccccc1`, for which the composite z-score in [1] was found to be 1.65; in assay [2], 1.19; in [3], 1.05; in assay [4], 0.959; in assay [5] it was 1.43; in assay [6] it was 1.71. Also, the composite z-score in the assay with Lefty1 came out at 1.18; in assay [8] it was 0.668. Further, the z-score in assay [7] was 2.29; in assay [9], -11.5 (active).
As to `COc1ccc([C@H]2OC[C@@H]3CCC(=O)N32)cc1`, the composite z-score in assay [1] came out at 0.822; in assay [2], 1.02; in [3], 0.0902; in [4] it was 0.362; in assay [5], 0.886; in assay [6], 0.031. The composite z-score in the assay on Lefty1 came to 1.36; in assay [8] it was 0.329. Moreover, the values for the z-score in assay [7] and in [9] were 0.779 and -0.699 (inactive), respectively.
`C#CCN(C/C=C/c1ccccc1)[C@H](CO)c1ccccc1`: the composite z-score is -0.429 in assay [1]; 0.168 in assay [2]; -0.0352 in [3]; -0.213 in assay [4]; 0.495 in assay [5]; 0.444 in assay [6]. Also, the composite z-score in the assay with Lefty1 was 0.968; in assay [8] it was 0.241. Besides, the z-score in assay [7] was -1.38; in assay [9] it was 0.616 (inactive).
Consider `CCCCN1CC=CC23O[C@@H]4/C=C\CCCOC(=O)C4[C@H]2C(=O)N(CCCO)[C@@H]3C1=O` (stereo not given in full), for which the composite z-score was 2.36 in assay [1]; -0.43 in assay [2]; -0.226 in assay [3]; -1.73 in assay [4]; -0.98 in assay [5]; -0.251 in assay [6]. The composite z-score in the assay with Lefty1 was -0.0249; in assay [8], -0.151. Further, the z-score was 0.259 in assay [7] and 0.633 (inactive) in assay [9].
`COC(=O)[C@]1(CCC(=O)OC(C)(C)C)N=C(c2ccc(OCCCO)cc2)O[C@@H]1c1ccccc1`: the composite z-score in assay [1] was 2.76; in assay [2], 0.527; in assay [3] it was -0.239; in assay [4] it was -0.233; in assay [5], 0.263; in [6], 0.16. Also, the composite z-score in the assay with Lefty1 is -0.657; in assay [8] it was 0.197. Also, the figures for the z-score in [7] and in assay [9] were 0.804 and -2.77 (inactive), respectively.
Regarding `C=C(CCCC)/C(=C/C[C@@H](OC(C)=O)c1ccccc1OCCO)c1cc(C(=O)OC)ccc1OC`, the composite z-score in assay [1] is -0.9; in assay [2], -0.2; in assay [3], -0.0448; in assay [4], 0.259; in assay [5], 0.35; in [6], 0.16. Moreover, the figures for the composite z-score (in the assay with Lefty1; in assay [8]) were 0.384 and 0.0424, respectively. Moreover, the z-score in assay [7] is 2.6; in [9] it was -2.02 (inactive).
Take `COC(=O)[C@@]1(Cc2ccccc2)[C@H]2c3cc(C(=O)N4CCCC4)n(Cc4c(CO)[nH]cc(C)c4=O)c3C[C@H]2CN1C(=O)c1ccccc1`: the composite z-score was 1.18 in assay [1]; 0.93 in assay [2]; 0.777 in assay [3]; 0.827 in assay [4]; 0.518 in assay [5]; -0.258 in assay [6]. In addition, the composite z-score in the assay on Lefty1 is -0.816; in [8], 1.05. Also, the values for the z-score in assay [7] and in assay [9] were -0.0421 and 2.49 (inactive), respectively.
For `COC(=O)[C@@]1(CCC(=O)OC(C)(C)C)N=C(c2ccc(OCCCO)cc2)O[C@H]1c1ccccc1`, the composite z-score in [1] was found to be 0.467; in [2] it was 0.896; in assay [3], 0.517; in assay [4] it was 0.554; in assay [5] it was 0.693; in [6], 0.989. Besides, the composite z-score is -0.85 in the assay with Lefty1 and 0.492 in assay [8]. For the same molecule, the z-score is -0.4 in [7] and -5.22 (inactive) in assay [9].
For `COc1ccc(CCNC(=O)[C@@]2(c3ccc([N+](=O)[O-])cc3)CC(=O)N(CC34CC5CC(CC(C5)C3)C4)[C@@H]2c2ccc(CO)cc2I)cc1`, the composite z-score is 1.35 in assay [1]; 1.17 in [2]; 0.458 in assay [3]; 0.478 in assay [4]; 1.39 in assay [5]; 1.37 in assay [6]. Further, the figures for the composite z-score (with Lefty1; in [8]) were 0.881 and 0.913, respectively. Also, the z-score in assay [7] is -1.36; in [9], 0.641 (inactive).
As for `O=C1O[C@H](c2ccccc2)[C@H](c2ccccc2)N2[C@H]1[C@@H](C(=O)NC[C@H](O)c1ccccc1)[C@]1(C(=O)Nc3ccc(C#CC4=CCCCC4)cc31)[C@H]2c1ccccc1OCCO`, the composite z-score is 1.24 in [1]; 1.19 in assay [2]; 0.661 in [3]; 0.86 in assay [4]; 1.1 in assay [5]; 0.198 in assay [6]. Also, the composite z-score amounted to 0.632 in the assay on Lefty1 and 1.05 in assay [8]. The results for the z-score in assay [7] and in assay [9] were -1.76 and -0.758 (inactive), respectively.
As for `CCOC(=O)C1=CC[C@@H](c2ccccc2)N(S(=O)(=O)c2ccc(C)cc2)[C@H]1c1ccc(CC)cc1`, the composite z-score in assay [1] came out at 1.09; in [2], 1.18; in [3], 0.761; in assay [4], 0.966; in assay [5], 0.352; in assay [6] it was 0.286. Moreover, the composite z-score in the assay with Lefty1 was 0.245; in assay [8], 0.758. The figures for the z-score in assay [7] and in [9] were 2.58 and 1.46 (inactive), respectively.
Turning to `NC(=O)[C@@]1(Cc2ccccc2)N=C(c2ccc(OCCCO)cc2)O[C@H]1c1ccccc1`, the composite z-score in assay [1] is 3.01; in [2], 0.614; in assay [3], 0.0867; in assay [4], 0.648; in assay [5] it was 0.62; in assay [6], 0.686. Also, the composite z-score in the assay on Lefty1 is -0.846; in assay [8] it was 1.3. Moreover, the z-score was 0.184 in [7] and -1 (inactive) in [9].
As to `O=C1C2C=CC(C(O)c3ccc(-c4ccccc4)s3)N(Nc3ccccc3)C2C(=O)N1c1ccccc1` (stereo not given), the composite z-score in [1] is 2.17; in assay [2] it was 1.25; in assay [3], 0.473; in assay [4], 0.974; in assay [5], 0.899; in [6], -0.413. Also, the composite z-score with Lefty1 was -0.28; in assay [8], 0.807. Moreover, the figures for the z-score in [7] and in assay [9] were 0.267 and 0.192 (inactive), respectively.

Source of the values: PubChem BioAssay.
